# Experimental data: PubChem BioAssay (Tox21)
# Unmarked numbers belong to inactive results. Records with an inconclusive call do not appear. A call without a number means that no potency is given here. Calls of active or inactive are those of the source. Unless noted, calls follow the shape of the dose curve; as a rule, active = well fitted curve in the direction sought with a large enough effect in the repeat runs; inconclusive = weak or mixed curves; inactive = no such curve, though single readings can be large; an effect the other way counts as inactive or inconclusive.
# Experiments:
# [1] = qHTS assay for small molecule agonists of the p53 signaling pathway (AID 651631; calls by dose curve; also: nearly all actives have a fitted effect of over 15% in size)
# How it was run: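 Beta-lactamase reporter activity under p53 response elements was quantified in HCT-116 cells by FRET fluorescence, following 16 h incubation with test compounds at 37 °C and 2 h substrate development at room temperature.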
# [2] = qHTS assay for small molecules that induce genotoxicity in human embryonic kidney cells expressing luciferase-tagged ATAD5 (AID 651632); also: nearly all actives have a fitted effect of over 15% in size
# How it was run: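 Increased luciferase signal from ATAD5-tagged reporter cells indicates DNA-damage-driven ATAD5 induction. HEK293T cells are treated for 16 hr at 37C before detection with Amplite.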
# [3] = qHTS assay for small molecule agonists of the p53 signaling pathway - cell viability (AID 651633; calls by dose curve;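 also: p53RE-bla HCT reporter cells with a stable beta-lactamase p53 reporter; series mostly up to about 83 µM; nearly all actives have a fitted effect of over 30% in size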)
# How it was run: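 p53RE-bla cells were treated with compound for 16 hours at 37 C. Cytotoxicity was then measured as CellTiter-Glo luminescence after 30 min at room temperature.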
# [4] = qHTS assay for small molecules that induce genotoxicity in human embryonic kidney cells expressing luciferase-tagged ATAD5 - cell viability (AID 651634; calls by dose curve; also: nearly all actives have a fitted effect of over 25% in size)
# How it was run: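 Cytotoxicity counterscreen in HEK293T cells bearing an ATAD5-luciferase reporter: live-cell protease activity measured by CellTiter-Fluor fluorescence after 15.5 hr compound exposure.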
# [5] = qHTS assay for small molecule disruptors of the mitochondrial membrane potential - cell viability (AID 720634; calls by dose curve;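 also: human HepG2 liver cancer cells; series mostly up to about 83 µM; nearly all actives have a fitted effect of over 20% in size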)
# How it was run: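 After overnight attachment at 37 C, HepG2 cells received compound or DMSO vehicle for 1 hr. Viability is then taken from ATP-driven luminescence following a 30 min room-temperature CellTiter-Glo step.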
# [6] = qHTS assay to test for compound auto fluorescence at 590 nm (red) in HepG2 cells (AID 720674)
# How it was run: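 Fluorescence at 590 nm emission following 540 nm excitation was recorded from HepG2 wells one hour after compound transfer, with DMSO-only wells as vehicle and Rose Bengal sodium equivalency as the scale.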
# [7] = qHTS assay to test for compound auto fluorescence at 535 nm (green) in HepG2 cells (AID 720675)
# [8] = qHTS assay to test for compound auto fluorescence at 460 nm (blue) in HEK293 cells (AID 720678)
# How it was run: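 Cells were seeded and left to adhere for 4-5 hr at 37C. Compounds were then pin-transferred. After an overnight incubation at 37C under 5% CO2, intrinsic fluorescence at 405/460 nm was measured and referenced to triamterene.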
# [9] = qHTS assay to test for compound auto fluorescence at 590 nm (red) in HEK293 cells (AID 720679)
# How it was run: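 Each well held 2,000 HEK293 cells in medium containing 10% dialyzed FBS. Following 4-5 hr attachment at 37C, 23 nL test compound or DMSO was added; plates sat overnight, and red fluorescence (540/590nm) was recorded.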
# [10] = qHTS assay to test for compound auto fluorescence at 535 nm (green) in HEK293 cells (AID 720680)
# [11] = qHTS assay to test for compound auto fluorescence at 460 nm (blue) in HEK293 cell free culture (AID 720681)
# How it was run: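 Compounds were added to cell-free DMEM with 10% FBS and fluorescence read directly. The blue channel used 405 nm excitation and 460 nm emission, with triamterene as the reference fluorophore.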
# [12] = qHTS assay to test for compound auto fluorescence at 535 nm (green) in HEK293 cell free culture (AID 720682)
# How it was run: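 Each library compound, or DMSO control, is added by pintool to medium alone, comprising DMEM and 10% FBS. Emission at 535 nm following 485 nm excitation is quantified against fluorescein.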
# [13] = qHTS assay to test for compound auto fluorescence at 590 nm (red) in HepG2 cell free culture (AID 720684)
# How it was run: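 Compounds are added to culture medium (MEM, 10% FBS) lacking cells, then fluorescence is read at excitation 540 nm, emission 590 nm, with Rose Bengal sodium as the equivalency standard.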
# [14] = qHTS assay to test for compound auto fluorescence at 460 nm (blue) in HepG2 cell free culture (AID 720685)
# How it was run: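 Compound (23 nL) or DMSO pinned into cell-free MEM with 10% FBS; blue fluorescence read at 405/460 nm excitation/emission, expressed as auto-fluorescence equivalency to triamterene.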
# [15] = qHTS assay to test for compound auto fluorescence at 535 nm (green) in HepG2 cell free culture (AID 720686)
# [16] = qHTS assay to test for compound auto fluorescence at 460 nm (blue) in HepG2 cells (AID 720687)
# How it was run: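 HepG2 cells in MEM with 10% FBS, attached overnight at 37 C, were exposed to compound or DMSO for 1 hr at 37 C, 5% CO2. Blue fluorescence was read at 405/460 nm, with triamterene as reference fluorophore.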
# [17] = target: Glucocorticoid receptor (Homo sapiens) (UniProt P04150); test: qHTS assay to identify small molecule agonists of the glucocorticoid receptor (GR) signaling pathway (AID 720691; active = well fitted activation curve with a large enough effect in the signal ratio in the repeat runs, not every such curve was filed as active; the % refers to the signal ratio; also: potency is read from the fitted curve at half-maximal effect)
# How it was run: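 Agonist mode in a HeLa line carrying a GRE-controlled beta-lactamase reporter. Compounds act for 18 h at 37 C before a 2 h room-temperature FRET substrate step and fluorescence reading.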
# [18] = target: Glucocorticoid receptor (Homo sapiens) (UniProt P04150); test: qHTS assay to identify small molecule antagonists of the glucocorticoid receptor (GR) signaling pathway (AID 720692; active = well fitted inhibition curve with a large enough effect in the signal ratio in the repeat runs, not every such curve was filed as active; the % refers to the signal ratio)
# How it was run: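 Cells plated, rested 4 h at 37 C/5% CO2; compounds in DMSO pin-transferred; dexamethasone added to 5 nM final; 18 h at 37 C; B/G FRET substrate added, 2 h room temperature; fluorescence measured.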
# [19] = qHTS assay to test for compound auto fluorescence at 590 nm (red) in HEK293 cell free culture (AID 720683)
# How it was run: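 Cell-free wells of DMEM with 10% FBS received compound, and intrinsic fluorescence was read at excitation/emission 540/590 nm. Values expressed as equivalence to Rose Bengal sodium.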
# Sequence of Glucocorticoid receptor (Homo sapiens) (P04150 whole entry, looked up): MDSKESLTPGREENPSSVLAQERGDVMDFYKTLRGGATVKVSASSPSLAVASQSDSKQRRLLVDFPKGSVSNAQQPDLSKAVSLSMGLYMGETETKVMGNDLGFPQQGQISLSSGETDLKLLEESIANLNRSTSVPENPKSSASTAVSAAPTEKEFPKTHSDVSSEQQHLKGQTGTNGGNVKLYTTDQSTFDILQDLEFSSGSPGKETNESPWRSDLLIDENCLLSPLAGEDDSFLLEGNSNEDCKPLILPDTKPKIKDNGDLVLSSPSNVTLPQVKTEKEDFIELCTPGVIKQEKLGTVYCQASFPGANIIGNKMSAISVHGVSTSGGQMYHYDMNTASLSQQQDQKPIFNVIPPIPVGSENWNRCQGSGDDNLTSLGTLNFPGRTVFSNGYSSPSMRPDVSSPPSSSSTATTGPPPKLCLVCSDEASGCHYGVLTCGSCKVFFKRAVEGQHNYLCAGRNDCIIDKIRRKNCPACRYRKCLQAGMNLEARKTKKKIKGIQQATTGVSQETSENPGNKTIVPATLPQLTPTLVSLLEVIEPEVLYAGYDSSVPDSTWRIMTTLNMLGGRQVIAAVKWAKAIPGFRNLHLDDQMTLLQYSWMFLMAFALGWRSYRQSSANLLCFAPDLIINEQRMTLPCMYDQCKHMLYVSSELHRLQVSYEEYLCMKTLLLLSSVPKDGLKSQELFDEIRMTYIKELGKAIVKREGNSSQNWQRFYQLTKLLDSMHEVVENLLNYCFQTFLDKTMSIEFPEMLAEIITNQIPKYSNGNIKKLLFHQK
smiles,measurement,setting,value
CC1(C)S[C@@H]2[C@H](N=CN3CCCCCC3)C(=O)N2[C@H]1C(=O)O,outcome,[1],inactive
same,Potency,[2],inactive
same,outcome,[3],inactive
same,Potency,[4],inactive
same,outcome,[5],inactive
same,outcome,[6],inactive
same,outcome,[7],inactive
same,outcome,[8],inactive
same,outcome,[9],inactive
same,outcome,[10],inactive
same,outcome,[11],inactive
same,outcome,[12],inactive
same,outcome,[13],inactive
same,outcome,[14],inactive
same,outcome,[15],inactive
same,outcome,[16],inactive
same,Potency,[17],21.3 µM (active)
same,outcome,[18],inactive
COCCOCCOCCOCCO,outcome,[1],inactive
same,Potency,[2],inactive
same,outcome,[3],inactive
same,Potency,[4],inactive
same,outcome,[5],inactive
same,outcome,[6],inactive
same,outcome,[8],inactive
same,outcome,[9],inactive
same,outcome,[10],inactive
same,outcome,[11],inactive
same,outcome,[19],inactive
same,outcome,[13],inactive
same,outcome,[14],inactive
same,outcome,[15],inactive
same,outcome,[16],inactive
O=C1c2ccccc2C(=O)C1c1ccccc1,outcome,[1],inactive
same,Potency,[2],inactive
same,outcome,[3],inactive
same,Potency,[4],inactive
same,outcome,[5],inactive
same,"fluorescence, relative to Rose Bengal",[6],0.709% [at 18.6 µM]
same,"fluorescence, % of fluorescein control",[7],0.0928% [at 18.6 µM]
same,"fluorescence, % of triamterene",[8],-0.166% [at 18.6 µM]
same,"fluorescence, % of fluorescent control",[9],0.0127% [at 18.6 µM]
same,"fluorescence, % of fluorescein",[10],-0.0324% [at 18.6 µM]
same,"fluorescence, % of fluorescent control",[11],-0.0862% [at 18.6 µM]
same,activity change,[12],-0.148% [at 18.6 µM]
same,"fluorescence, % of fluorescent control",[19],0.0114% [at 18.6 µM]
same,"fluorescence, % of Rose Bengal",[13],-0.261% [at 18.6 µM]
same,"fluorescence, % of fluorescent control",[14],-0.0248% [at 18.6 µM]
same,"fluorescence, % of fluorescein control",[15],-0.0587% [at 18.6 µM]
same,"fluorescence, % of fluorescent control",[16],-0.0075% [at 18.6 µM]
same,Potency,[17],inactive
O=C(O)C(=O)Cc1ccccc1,outcome,[1],inactive
same,Potency,[2],inactive
same,outcome,[3],inactive
same,Potency,[4],inactive
same,outcome,[5],inactive
same,outcome,[6],inactive
same,outcome,[7],inactive
same,outcome,[8],inactive
same,outcome,[9],inactive
same,outcome,[10],inactive
same,outcome,[11],inactive
same,outcome,[12],inactive
same,outcome,[19],inactive
same,outcome,[13],inactive
same,outcome,[14],inactive
same,outcome,[18],inactive
O=C(O)Cc1ccc(Cl)cc1Cl,outcome,[1],inactive
same,Potency,[2],inactive
same,outcome,[3],inactive
same,Potency,[4],inactive
same,outcome,[5],inactive
same,outcome,[6],inactive
same,outcome,[7],inactive
same,outcome,[8],inactive
same,outcome,[9],inactive
same,outcome,[10],inactive
same,outcome,[11],inactive
same,outcome,[19],inactive
same,outcome,[13],inactive
same,outcome,[14],inactive
same,outcome,[15],inactive
same,outcome,[16],inactive
same,outcome,[18],inactive
BrCCCCCBr,outcome,[1],inactive
same,Potency,[2],inactive
same,outcome,[3],inactive
same,Potency,[4],inactive
same,outcome,[5],inactive
same,outcome,[6],inactive
same,outcome,[8],inactive
same,outcome,[9],inactive
same,outcome,[10],inactive
same,outcome,[11],inactive
same,outcome,[12],inactive
same,outcome,[19],inactive
same,outcome,[13],inactive
same,outcome,[14],inactive
same,outcome,[15],inactive
same,outcome,[16],inactive
same,Potency,[17],inactive
CN(CCOc1ccc(NS(C)(=O)=O)cc1)CCc1ccc(NS(C)(=O)=O)cc1,outcome,[1],inactive
same,Potency,[2],inactive
same,outcome,[3],inactive
same,Potency,[4],inactive
same,outcome,[5],inactive
same,outcome,[6],inactive
same,outcome,[8],inactive
same,outcome,[9],inactive
same,outcome,[10],inactive
same,outcome,[11],inactive
same,outcome,[12],inactive
same,outcome,[19],inactive
same,outcome,[13],inactive
same,outcome,[14],inactive
same,outcome,[15],inactive
same,outcome,[16],inactive
same,Potency,[17],7.56 µM (active)
O=C1c2ccccc2C(=O)N1CCl,outcome,[1],inactive
same,Potency,[2],inactive
same,outcome,[3],inactive
same,Potency,[4],inactive
same,outcome,[5],inactive
same,outcome,[6],inactive
same,outcome,[7],inactive
same,outcome,[8],inactive
same,outcome,[9],inactive
same,outcome,[10],inactive
same,outcome,[11],inactive
same,outcome,[12],inactive
same,outcome,[19],inactive
same,outcome,[13],inactive
same,outcome,[14],inactive
same,outcome,[15],inactive
same,outcome,[16],inactive
same,Potency,[17],inactive
same,outcome,[18],inactive
CCC(C=O)CC,outcome,[1],inactive
same,Potency,[2],inactive
same,outcome,[3],inactive
same,Potency,[4],inactive
same,outcome,[5],inactive
same,outcome,[6],inactive
same,outcome,[7],inactive
same,outcome,[8],inactive
same,outcome,[9],inactive
same,outcome,[10],inactive
same,outcome,[11],inactive
same,outcome,[19],inactive
same,outcome,[13],inactive
same,outcome,[14],inactive
same,outcome,[15],inactive
same,outcome,[16],inactive
same,Potency,[17],inactive
CC(C)=CCOC(=O)c1ccccc1,outcome,[1],inactive
same,Potency,[2],inactive
same,outcome,[3],inactive
same,Potency,[4],inactive
same,outcome,[5],inactive
same,outcome,[6],inactive
same,outcome,[8],inactive
same,outcome,[9],inactive
same,outcome,[10],inactive
same,outcome,[11],inactive
same,outcome,[12],inactive
same,outcome,[19],inactive
same,outcome,[13],inactive
same,outcome,[14],inactive
same,outcome,[15],inactive
same,outcome,[16],inactive
same,Potency,[17],inactive
same,outcome,[18],inactive
CC(C)CC(C)CC(C)CC(C)COC(=O)c1ccccc1C(=O)OCC(C)CC(C)CC(C)CC(C)C (stereo not given),outcome,[1],inactive
same,Potency,[2],inactive
same,outcome,[3],inactive
same,Potency,[4],inactive
same,outcome,[5],inactive
same,outcome,[6],inactive
same,outcome,[7],inactive
same,outcome,[8],inactive
same,outcome,[9],inactive
same,outcome,[10],inactive
same,outcome,[11],inactive
same,outcome,[12],inactive
same,outcome,[19],inactive
same,outcome,[13],inactive
same,outcome,[14],inactive
same,outcome,[16],inactive
CCC(C)NC(N)=O (stereo not given),outcome,[1],inactive
same,Potency,[2],inactive
same,outcome,[3],inactive
same,Potency,[4],inactive
same,outcome,[5],inactive
same,outcome,[6],inactive
same,outcome,[8],inactive
same,outcome,[9],inactive
same,outcome,[10],inactive
same,outcome,[11],inactive
same,outcome,[12],inactive
same,outcome,[19],inactive
same,outcome,[13],inactive
same,outcome,[14],inactive
same,outcome,[15],inactive
same,outcome,[16],inactive
CCOCCOCCOCC,outcome,[1],inactive
same,Potency,[2],inactive
same,outcome,[3],inactive
same,Potency,[4],inactive
same,outcome,[5],inactive
same,outcome,[6],inactive
same,outcome,[7],inactive
same,outcome,[8],inactive
same,outcome,[9],inactive
same,outcome,[10],inactive
same,outcome,[11],inactive
same,outcome,[12],inactive
same,outcome,[19],inactive
same,outcome,[13],inactive
same,outcome,[14],inactive
same,outcome,[15],inactive
same,Potency,[17],inactive
same,outcome,[18],inactive
CCCCCCN,outcome,[1],inactive
same,Potency,[2],inactive
same,outcome,[3],inactive
same,Potency,[4],inactive
same,outcome,[5],inactive
same,outcome,[6],inactive
same,outcome,[7],inactive
same,outcome,[8],inactive
same,outcome,[9],inactive
same,outcome,[10],inactive
same,outcome,[11],inactive
same,outcome,[19],inactive
same,outcome,[13],inactive
same,outcome,[14],inactive
same,outcome,[15],inactive
same,outcome,[16],inactive
same,Potency,[17],inactive
same,outcome,[18],inactive
